What all share (test): qHTS profiling for inhibitors of Plasmodium falciparum proliferation (AID 504749); also: nearly all actives have a fitted effect of over 60% in size
Conditions in all cases: P. falciparum in erythrocytes, SYBR Green DNA, 72 h; series mostly up to 28.7 µM
(qHTS replaces the single test concentration by a dilution series.)

One experiment deals with CP291. The essentials:
(§1)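 P. falciparum-infected erythrocytes (0.3% parasitemia, 2.5% hematocrit) incubated with compound 72 h at 37 C, 5% CO2. Parasite DNA detected by SYBR Green after lysis, overnight at room temperature; normalised to 0.29 uM artemisinin and DMSO.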

In a further experiment the test system is CP297. The essentials: as §1
The next experiment has as its system CP305. The essentials: as §1
The next experiment relates to CP315. The essentials: as §1
A further experiment deals with CP325. The essentials: as §1
For another experiment, the system named is CP329. The essentials:
as §1

Another experiment deals with CP335. The essentials: as §1
The subject of a further experiment is DFO2036. The essentials:
as §1

The test system of another experiment is DIV14. The essentials: as §1
Another experiment concerns DIV17. The essentials: as §1
In another experiment the test system is DIV30. The essentials:
as §1

Another experiment has as its system Dd2. The essentials:
as §1

Another experiment relates to ECU. The essentials: as §1
Another experiment deals with FAB9. The essentials:
as §1

In another experiment the test system is GB4. The essentials:
as §1

In a further experiment the test system is HB3. The essentials:
as §1

Another experiment relates to ICS. The essentials:
as §1

Another experiment has as its system JCK. The essentials:
as §1

Another experiment concerns N140. The essentials:
as §1

In the next experiment the test system is P93_24. The essentials: as §1

Inconclusive results are not listed. Activity calls are given as the source filed them. Calls follow the shape of the dose curve; as a rule, active = well fitted inhibition curve with a large enough effect; inconclusive = small, poorly fitted or top-dose-only effect; inactive = flat fitted curve, though single readings scatter. Numbered stars: 1 amine (or outer) side, 2 acyl side, 3 side chain; on linkers, the order of the positions; unused ones are H or OH. Bridge positions count the residues as written; N and C are the ends. Square brackets hold non-standard residues; d marks the D form. Peptide text beside a SMILES is read from it. I, II: the chains in the order shown. Actinocin(9to1) = Cc1c2oc3c(C)ccc(C(=O)[*:1])c3nc-2c(C(=O)[*:2])c(N)c1=O; NMeV = CN[C@H](C(=O)O)C(C)C; Sar = CNCC(=O)O
Potency is read from the fitted curve at half-maximal effect.

Take `C[C@]12CC[C@@H]3c4ccc(O)cc4CC[C@H]3[C@@H]1CC[C@@H]2O`: the Potency entry in the experiment on CP291, in the experiment on CP297, with CP305, in the experiment on CP315, with CP325 and with CP329 was “inactive” in each case. The Potency entry with CP335, in the experiment with DFO2036, in the experiment on DIV14, in the experiment with DIV17, in the experiment with DIV30 and in the experiment with Dd2 was “inactive” throughout. The Potency result with ECU, in the experiment on FAB9, with GB4, in the experiment on HB3, in the experiment with ICS and in the experiment with JCK was “inactive” throughout. In addition, the Potency result with N140 and with P93_24 was “inactive” each time.
Consider `CC(=O)N(O)CCCCCNC(=O)CCC(=O)N(O)CCCCCNC(=O)CCC(=O)N(O)CCCCCN`, for which the Potency result with CP291, with CP297, with CP305, in the experiment with CP315, in the experiment with CP325 and in the experiment on CP329 was “inactive” each time. Moreover, the Potency entry with CP335, in the experiment with DFO2036, with DIV14, in the experiment with DIV17, in the experiment with DIV30 and in the experiment on Dd2 was “inactive” each time. Moreover, the Potency entry in the experiment with ECU, with FAB9, in the experiment with GB4, in the experiment on HB3, in the experiment on ICS and with N140 was “inactive” throughout. Further, the Potency entry in the experiment with P93_24 is “inactive”. Besides, the Potency in the experiment with JCK is 10 µM (active).
With `CCCCOc1ccc(C(=O)CCN2CCCCC2)cc1`, the Potency entry in the experiment on CP291, in the experiment with CP297, in the experiment on CP305, in the experiment on CP315, in the experiment on CP325 and in the experiment with CP329 was “inactive” each time. For the same molecule, the Potency entry with CP335, in the experiment with DFO2036, in the experiment with DIV14, in the experiment with DIV17, in the experiment on DIV30 and in the experiment with Dd2 was “inactive” each time. In addition, the Potency entry in the experiment on ECU, in the experiment on FAB9, in the experiment on GB4, in the experiment on HB3, in the experiment with ICS and in the experiment with JCK was “inactive” in each case. The Potency result with N140 and in the experiment on P93_24 was “inactive” each time.
As to `O=C(COc1ccc(Cl)cc1)N1CCN(Cc2ccc3c(c2)OCO3)CC1`, the Potency result in the experiment with CP291, in the experiment on CP297, in the experiment with CP305, in the experiment with CP315, with CP325 and in the experiment on CP329 was “inactive” each time. Also, the Potency entry with CP335, with DFO2036, with DIV14, in the experiment on DIV17, with DIV30 and in the experiment on Dd2 was “inactive” each time. Besides, the Potency entry in the experiment on ECU, in the experiment with FAB9, with GB4, with HB3, in the experiment with ICS and in the experiment on JCK was “inactive” each time. Besides, the Potency entry with N140 and with P93_24 was “inactive” in each case.
Take `COc1ccc(CCN2CCC(Nc3nc4ccccc4n3Cc3ccc(F)cc3)CC2)cc1`: the Potency with CP291 is 4.26 µM (active); in the experiment on CP297 it was 5.36 µM (active); in the experiment with CP305, 4.26 µM (active); with CP315, 12 µM (active); in the experiment with CP325, 4.26 µM (active); with CP329 it was 9.53 µM (active). Further, the Potency with CP335 was 3.79 µM (active); in the experiment with DFO2036, 3.55 µM (active); with DIV14 it was 4.78 µM (active); with DIV17 it was 4.78 µM (active); in the experiment with DIV30 it was 13.5 µM (active); in the experiment with Dd2 it was 8.91 µM (active). The Potency in the experiment on ECU was 2 µM (active); in the experiment with FAB9, 3.16 µM (active); in the experiment with GB4, 1.9 µM (active); in the experiment on HB3, 4.47 µM (active); in the experiment with ICS, 2.82 µM (active); in the experiment with JCK it was 6.31 µM (active). Besides, the results for the Potency with N140 and in the experiment on P93_24 were 3.55 µM (active) and 2.82 µM (active), respectively.
Regarding `CCCCCCCCCCCCCCCC[N+](C)(C)CC`, the Potency in the experiment on CP291 is 4.78 µM (active); in the experiment on CP297, 6.75 µM (active); in the experiment with CP305, 6.01 µM (active); in the experiment with CP315, 4.78 µM (active); in the experiment on CP325 it was 6.01 µM (active); with CP329 it was 4.78 µM (active). Besides, the Potency with CP335 was 4.78 µM (active); in the experiment with DFO2036, 2.82 µM (active); in the experiment on DIV14 it was 7.57 µM (active); in the experiment with DIV17, 7.57 µM (active); in the experiment on DIV30, 5.36 µM (active); with Dd2 it was 6.31 µM (active). Besides, the Potency in the experiment with ECU was 5.01 µM (active); with FAB9 it was 7.94 µM (active); in the experiment with GB4, 3.79 µM (active); with HB3, 7.08 µM (active); in the experiment with ICS, 1.41 µM (active); with N140 it was 4.47 µM (active). In the experiment on P93_24, the Potency is 5.62 µM (active).
Turning to `N[C@H](CO)C(=O)O`, the Potency result in the experiment with CP291, with CP297, with CP305, in the experiment with CP315, in the experiment on CP325 and in the experiment with CP329 was “inactive” in each case. Also, the Potency result in the experiment with CP335, in the experiment on DFO2036, in the experiment with DIV14, in the experiment on DIV17, in the experiment with DIV30 and in the experiment with Dd2 was “inactive” each time. In addition, the Potency result with ECU, with FAB9, in the experiment on GB4, with HB3, in the experiment on ICS and with JCK was “inactive” throughout. The Potency result with N140 and in the experiment with P93_24 was “inactive” each time.
On to `Cc1c(C)n(CCN(C)C)c2ccc(C(=O)OCCN(C)C)cc12`, for which the Potency entry in the experiment with CP291, in the experiment on CP297, in the experiment with CP305, in the experiment on CP315, with CP325 and in the experiment with CP329 was “inactive” each time. Further, the Potency entry in the experiment with CP335, with DFO2036, in the experiment on DIV14, in the experiment on DIV17, with DIV30 and in the experiment with Dd2 was “inactive” throughout. The Potency entry in the experiment on ECU, with FAB9, in the experiment on HB3, in the experiment on JCK, with N140 and with P93_24 was “inactive” in each case.
`Cc1c2oc3c(C)ccc(C(=O)N[C@@H]4C(=O)N[C@H](C(C)C)C(=O)N5CCC[C@H]5C(=O)N(C)CC(=O)N(C)[C@@H](C(C)C)C(=O)O[C@@H]4C)c3nc-2c(C(=O)N[C@@H]2C(=O)N[C@H](C(C)C)C(=O)N3CCC[C@H]3C(=O)N(C)CC(=O)N(C)[C@@H](C(C)C)C(=O)O[C@@H]2C)c(N)c1=O` (I: T[dV]P[Sar][NMeV] / II: T[dV]P[Sar][NMeV]; ester I:1-I:C, II:1-II:C; linker I:N-II:N via Actinocin(9to1)): the Potency in the experiment with CP291 is 0.0054 µM (active); in the experiment with CP297 it was 0.006 µM (active); with CP305, 0.0054 µM (active); in the experiment on CP315 it was 0.0076 µM (active); in the experiment on CP325, 0.0054 µM (active); in the experiment with CP329, 0.006 µM (active). Further, the Potency in the experiment with CP335 is 0.0019 µM (active); in the experiment on DFO2036, 0.0032 µM (active); with DIV14, 0.0038 µM (active); in the experiment with DIV17 it was 0.0054 µM (active); in the experiment with DIV30 it was 0.0076 µM (active); in the experiment on Dd2, 0.0045 µM (active). Besides, the Potency in the experiment with ECU was 0.0032 µM (active); with FAB9, 0.0112 µM (active); in the experiment with GB4, 0.0048 µM (active); in the experiment on HB3 it was 0.005 µM (active); with ICS, 0.0025 µM (active); in the experiment on N140, 0.0035 µM (active). In addition, the Potency in the experiment on P93_24 is 0.005 µM (active).
Consider `CCCn1c(=O)[nH]c(=O)c2[nH]cnc21`, for which the Potency result in the experiment with CP291, in the experiment on CP297, in the experiment on CP305, in the experiment on CP315, in the experiment on CP325 and in the experiment with CP329 was “inactive” each time. In addition, the Potency entry with CP335, with DFO2036, in the experiment with DIV14, in the experiment with DIV17, in the experiment with DIV30 and in the experiment with Dd2 was “inactive” in each case. In addition, the Potency result in the experiment on ECU, with FAB9, in the experiment with GB4, in the experiment on HB3, with ICS and in the experiment on JCK was “inactive” throughout. Moreover, the Potency entry in the experiment with N140 and with P93_24 was “inactive” throughout.
`COc1cc(OC)cc(OC)c1`: the Potency entry with CP291, with CP297, in the experiment on CP305, with CP315, in the experiment with CP325 and in the experiment with CP329 was “inactive” each time. For the same molecule, the Potency entry in the experiment with CP335, with DFO2036, in the experiment on DIV14, in the experiment with DIV17, with DIV30 and with Dd2 was “inactive” throughout. Besides, the Potency result in the experiment with ECU, in the experiment with FAB9, with GB4, in the experiment on HB3, in the experiment on ICS and in the experiment on JCK was “inactive” each time. For the same molecule, the Potency entry in the experiment with N140 and with P93_24 was “inactive” throughout.
Regarding `O=C(OCCOCCO)c1ccccc1Nc1cccc(C(F)(F)F)c1`, the Potency result in the experiment on CP291, in the experiment with CP297, in the experiment with CP305, in the experiment on CP315, in the experiment with CP325 and in the experiment on CP329 was “inactive” each time. The Potency result in the experiment with CP335, in the experiment with DFO2036, with DIV14, in the experiment with DIV17, in the experiment with DIV30 and in the experiment with Dd2 was “inactive” in each case. The Potency entry in the experiment on ECU, in the experiment on FAB9, with GB4, with HB3, with ICS and with JCK was “inactive” in each case. The Potency result with N140 and in the experiment on P93_24 was “inactive” in each case.

Values taken from PubChem BioAssay (NCATS).
